Results taken from article PMC7826789 (International Journal of Molecular Sciences, 2021).

The molecules below were run on STK17A.

Kinases covered, STK17A:
C[C@H]1CC[C@@H](C(=O)Nc2ccccc2)CN1c1cc(-c2ccc3c(N)n[nH]c3c2)nc(N)n1 [GSK2283293], CC(C)c1cc(-c2ccc3c(N)n[nH]c3c2)nc(N)n1 [GSK2250882], C[C@@H]1CCNC(=O)c2cc3ccc(C(=O)Nc4nc5ccccc5n4CCCN(C)C)cc3n21 [BI00645435], CNc1nc(-c2ccc3c(N)n[nH]c3c2)cc(N2C[C@@H](C(=O)Nc3ccccc3)CC[C@H]2C)n1 [GSK2298859]
